Measured values from PubChem BioAssay (NCI).
This is part of a sample that, as a whole, favours compounds with a hit. Of some 83,000 tested, about 20% had one in any assay.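 In brief: 96-well plates, 48 h treatment, single concentration, percent growth endpoint.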 Calls of active or inactive are those of the source. The calls were made as follows: active = growth percent below 10; inactive = the rest.

Key:
Assay in all cases: NCI-60 one-dose screen, 48 h (100 = growth as untreated, 0 = no growth, -100 = all killed)
Conditions in all cases: 10 µM unless noted
[1] = system: NCI-H23 lung
[2] = system: NCI-H322M lung
[3] = system: HOP-62 NSCLC
[4] = system: NCI-H460 lung
[5] = system: HOP-92 NSCLC
[6] = system: NCI-H522 lung
[7] = system: 786-0 renal
[8] = system: DU-145 prostate
[9] = system: K-562 leukemia
[10] = system: MALME-3M melanoma
[11] = system: MDA-MB-231 breast
[12] = system: RXF 393 renal
[13] = system: SF-268 CNS
[14] = system: SF-295 CNS
[15] = system: SF-539 CNS
[16] = system: UACC-257 melanoma
[17] = system: M14 melanoma
[18] = system: A549/ATCC NSCLC
[19] = system: COLO 205 colon
[20] = system: NCI-H226 lung

Measured: growth

CNC(=O)NCC1OC(n2cnc3c(NC(=O)Nc4ccccc4)ncnc32)C2OC(C)(C)OC12 (centres undefined)
inactive: [1] 87.3% | [2] 101% | [3] 99.3% | [4] 101% | [5] 14.4% | [6] 103% | [7] 105% | [8] 93.7% | [9] 90.4% | [10] 75.7% | [11] 107% | [12] 96.6% | [13] 91.3% | [14] 119% | [15] 83.9% | [16] 107% | [17] 88.8%

O=C1N/C(=N/O)S/C1=C/c1cn(-c2ccccc2)nc1-c1ccccc1
inactive: [1] 88.1% | [2] 87.3% | [4] 104% | [5] 107% | [6] 95.6% | [18] 93.6% | [7] 83.7% | [8] 102% | [9] 94.2% | [10] 141% | [11] 85.8% | [12] 95.6% | [13] 97.7% | [14] 107% | [15] 110% | [16] 113% | [17] 105%

O=C1NC(=S)S/C1=C\N1N=C(c2ccc(Cl)cc2)CC1c1ccc(F)cc1 (centres undefined)
inactive: [1] 91.3% | [2] 99.1% | [3] 103% | [4] 95.8% | [5] 104% | [6] 76.1% | [18] 84.1% | [7] 94% | [8] 98.5% | [9] 59.8% | [10] 83.7% | [11] 80.9% | [12] 73.8% | [13] 85.9% | [14] 92.4% | [15] 89.5% | [16] 107% | [17] 87.7%

C=C(C)C1CCC(=C)C2CCC3(C)OC12/C=C(/COC(C)=O)CCC3O (centres undefined)
inactive: [1] 111% | [2] 97.9% | [3] 103% | [4] 104% | [5] 60.6% | [18] 74.2% | [7] 106% | [8] 100% | [9] 88.6% | [10] 137% | [11] 105% | [12] 98.4% | [13] 105% | [15] 104% | [16] 37.9% | [17] 109%

CCN(CC)CC(=O)Nc1cccc(C(=O)OC(C)C)c1
inactive: [1] 92.1% | [2] 96.8% | [3] 92.2% | [4] 112% | [5] 82% | [6] 66.3% | [18] 93.7% | [7] 79.8% | [8] 109% | [9] 102% | [10] 99.5% | [11] 112% | [12] 112% | [13] 105% | [14] 95% | [15] 100% | [16] 106% | [17] 79.6%

[2H]c1nc(Nc2ncc(F)c(-c3cc(F)c4nc(C)n(C(C)C)c4c3)n2)c([2H])c([2H])c1CN1CCN(C([2H])([2H])C([2H])([2H])[2H])CC1
inactive: [1] 50.6% | [2] 44.6% | [3] 47% | [4] 53.1% | [5] 66.9% | [6] 58.1% | [18] 38.8% | [7] 39% | [8] 66.2% | [9] 49.6% | [10] 79.5% | [11] 65.2% | [13] 64.5% | [14] 57.8% | [15] 72.1% | [16] 52.3% | [17] 47.5%
active: [12] 1.53%

O=[N+]([O-])c1ccc2[nH]cc(-c3c4ccsc4cc4[nH]c5ccc([N+](=O)[O-])cc5c34)c2c1
active: [1] 7.93% | [4] 4.39% | [6] -22.9% | [18] 5.78% | [7] -44% | [19] -50.3% | [8] -14.3% | [11] -5.82% | [12] -42.2% | [14] -4.03% | [15] -44.9%
inactive: [2] 20.4% | [5] 26.8% | [10] 30.1% | [13] 19.3% | [16] 41.8%

CCC(=O)OC1=C(C)SC2=NC(c3ccc(Cl)c(Cl)c3)=CC(c3cc(OC)c(OC)c(OC)c3)N21 (centres undefined)
inactive: [1] 98.5% | [2] 97.4% | [3] 95.9% | [4] 108% | [5] 67.9% | [6] 97.8% | [18] 105% | [7] 104% | [8] 114% | [9] 103% | [10] 104% | [11] 90.2% | [12] 91% | [13] 102% | [14] 94.8% | [15] 90.9% | [17] 106%

N#Cc1cccc(-c2nc3ccccn3c2NCCN2CCOCC2)c1
inactive: [1] 98.6% | [2] 87.1% | [3] 72.5% | [4] 98.8% | [5] 93% | [6] 85.8% | [18] 90.4% | [7] 96.1% | [8] 106% | [9] 97.3% | [10] 108% | [11] 94.6% | [12] 96.3% | [13] 90.3% | [14] 101% | [15] 92.2% | [16] 98.8% | [17] 89.9%

CN(C)CN1CCN(c2ccc3nc(-c4ccc5nc(-c6ccc(C(F)(F)F)cc6)[nH]c5c4)[nH]c3c2)CC1
active: [10] -4.2%
inactive: [1] 55.6% | [2] 87.1% | [3] 57.6% | [4] 10.6% | [5] 75.8% | [6] 42.1% | [18] 83.8% | [7] 78.5% | [8] 45% | [9] 11.6% | [11] 63.1% | [12] 50.3% | [13] 67.8% | [14] 60.7% | [15] 65.8% | [16] 40.7% | [17] 32.2%

COc1cc(/C=C/C(=O)c2cccc(-n3cc(-c4ccccc4)[nH]c3=O)c2)cc(OC)c1OC
active: [1] -27.4% | [4] -68.5% | [6] -64.5% | [7] -63.4% | [8] 7.58% | [9] 5.48% | [10] 2.69% | [11] 5.03% | [12] -69.7% | [15] -88.8% | [16] -13.2%
inactive: [2] 33% | [5] 24.3% | [18] 27.1% | [13] 17.7% | [14] 51%

CC(C)(C)c1ccc(C(=O)Nc2sc3c(c2C(N)=O)CCC(=O)C3)cc1
inactive: [2] 62.6% | [3] 26.5% | [18] 15.1% | [7] 23.8% | [8] 24.7%
active: [1] -15% | [4] -10.7% | [5] -22.7% | [6] -10.2% | [9] 4.82% | [10] -53.4% | [11] -59.5% | [12] -22.4% | [13] -2.29% | [14] -48.3% | [15] -77.8% | [16] -30.4% | [17] -49.2%

CC(C)(C)N1CC(OC(N)=O)C1
active: [16] 4.43%
inactive: [20] 98.2% | [2] 98.6% | [3] 100% | [4] 113% | [5] 96.2% | [6] 114% | [18] 71.8% | [7] 96.4% | [8] 109% | [9] 130% | [10] 106% | [11] 97.7% | [12] 29.1% | [13] 109% | [14] 113% | [15] 98% | [17] 97.6%

Cc1c(C)c2c(c(C)c1NC(=O)/C=C\C(=O)O)CCC(C)(CCCC(C)CCCC(C)CCCC(C)C)O2 (centres undefined)
inactive: [2] 102% | [4] 72.1% | [5] 45.5% | [18] 61.1% | [7] 33.5% | [8] 80.2% | [9] 71.9% | [11] 70.9% | [13] 53.9% | [14] 66.3% | [16] 20.5% | [17] 20.7%
active: [20] -85.9% | [3] -13.4% | [12] -93% | [15] 8.15%

Cc1cc(N2CCCCC2)nc(N(CCNc2ccnc3cc(Cl)ccc23)Cc2ccccn2)n1
inactive: [20] 63.5% | [2] 68.8% | [3] 55.6% | [4] 41.5% | [5] 30.6% | [6] 56.3% | [18] 53.9% | [7] 45.3% | [8] 61.9% | [10] 74.1% | [11] 49.6% | [12] 30.7% | [13] 71.8% | [14] 21.5% | [15] 39.2% | [16] 66.9% | [17] 45%
active: [9] 7.83%

O=C(CCc1nc(-c2cccc(Cl)c2)no1)Nc1ccccn1
inactive: [20] 89.8% | [2] 108% | [3] 124% | [4] 103% | [5] 82.3% | [18] 111% | [7] 96.3% | [19] 117% | [8] 109% | [9] 87.5% | [10] 91.7% | [11] 95.6% | [13] 104% | [14] 94% | [15] 96.6% | [16] 114%

COc1cc(-c2ccc(-c3ccc(C(=N)N)nc3)s2)cc(OC)c1OC
active: [9] 5.58% | [15] 1.84%
inactive: [20] 102% | [2] 70.3% | [4] 25.7% | [5] 49% | [6] 77% | [18] 61.3% | [7] 40.3% | [8] 49.9% | [10] 24.7% | [11] 44.2% | [12] 77.1% | [13] 86.1% | [14] 40.1% | [16] 92.9% | [17] 43.1%

O=C(O)CC1Sc2ccccc2NC1=O (centres undefined)
inactive: [20] 95.2% | [2] 104% | [3] 96.3% | [4] 195% | [5] 73.1% | [6] 81% | [18] 106% | [7] 108% | [8] 116% | [9] 70.4% | [10] 106% | [11] 108% | [13] 100% | [14] 104% | [15] 145% | [16] 98.5% | [17] 89.5%
